These results are taken from PubChem BioAssay (NCATS).

SMILES strings stand for the structures. Records with an inconclusive call do not appear. The source made the active and inactive calls. Calls come from the whole dose curve; as a rule, active = well fitted curve in the direction sought with a large enough effect; inconclusive = small, poorly fitted or top-dose-only effect, or another doubt; inactive = no such curve, though single readings can be large; an effect the other way counts as inactive or inconclusive.

The nature of assay [1]: qHTS to identify inhibitors of the type 1 interferon - major histocompatibility complex class I in skeletal muscle: primary screen against the NCATS LOPAC collection (AID 1347405).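 Note: human myoblasts with HiBiT tag on endogenous HLA-B stimulated by IFN-beta; lytic HiBiT luminescence reporting HLA-B protein level.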 The procedure, abridged: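 First, engineered myoblasts carrying HLA-B-HiBiT were seeded in medium lacking dexamethasone with 4 ng/ml IFN-beta. After 1 hr, compounds were pinned in (top 46 uM final, 7 points). After 24 hrs at 37 C, luminescence was measured following 10 min lysis.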

Assay [2] is described as follows: qHTS to identify inhibitors of the type 1 interferon - major histocompatibility complex class I in skeletal muscle: primary screen against the NCATS Pharmaceutical Collection (AID 1347407). The procedure, abridged: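 Luminescence from HiBiT-tagged endogenous HLA-B*08:01 served as the read-out of IFN-beta-induced MHC class I in CRISPR-engineered C25cl48 myoblasts. Cells received 4 ng/ml IFN-beta plus compound (high final 46 uM, […]) for 24 h.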
(In qHTS, concentration-response curves come from the screen itself.)

Assay [3] is described as follows: qHTS for inhibitors of adenylyl cyclases using a fission yeast platform: a pilot screen against the NCATS LOPAC library (AID 1347410). The procedure, abridged: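 Fission yeast qHTS: CHP2027 cells (AC9-GNAS-PDE4D2, fbp1-GFP), 5x10^6 cells/mL working density, EMM + His/Lys/Ura; LOPAC at up to 57 µM final; 18 h dark, 30C; GFP by laser cytometry. DPI positive control, DMSO vehicle.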

A short description of assay [4]: qHTS to identify inhibitors of the type 1 interferon - major histocompatibility complex class I in skeletal muscle: primary screen against the NCATS Mechanism Interrogation Plate v5.0 (MIPE) Libary (AID 1347411). Note: nearly all actives have a fitted effect of over 65% in size. The procedure, abridged:
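Seed engineered human myoblasts (HLA-B HiBit) in medium without dexamethasone containing 4 ng/ml IFN-beta; after 1 hr add compound titrations (top 46 uM final). Incubate 24 hrs at 37 C, lyse 10 min with HiBiT reagent, read luminescence.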

Assay [5] addresses Protein phosphatase 1D (Homo sapiens) (UniProt O15297). Description: RapidFire Mass Spectrometry qHTS Assay for Modulators of WT P53-Induced Phosphatase 1 (WIP1) (AID 1347424). Note: potency is the fitted concentration of half-maximal effect. The procedure, abridged:
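RapidFire MS readout of dephosphorylated VEPPL-S-QETFS product, with 1 uM isotope-labelled peptide standard. Reaction: 10 nM WIP1, 2 uM phosphopeptide substrate, 5 min, room temperature, after 1 h compound preincubation; stopped with 0.5% formic acid.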

Assay [6] has the same target. Description: Rhodamine-PBP qHTS Assay for Modulators of WT P53-Induced Phosphatase 1 (WIP1) (AID 1347425). The procedure, abridged:
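Read-out: Rhodamine-PBP fluorescence (ex 525/em 598 nm) for released Pi, read each minute for 11 min after adding 10 uM VEPPL-pS-QETFS; signal taken as f1 minus pre-substrate f0. Enzyme 5 nM WIP1 with 1 hr room-temperature compound preincubation.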

For assay [7], the target named is Single-stranded DNA cytosine deaminase (Homo sapiens) (UniProt Q9GZX7). Description: Validation qHTS assay for inhibitors of Activation Induced Cytidine Deaminase (AID): AID signal (AID 1347429). Note: potency is the fitted concentration of half-maximal effect. The procedure, abridged: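 Steps: dispense AID with UDG; pin-transfer compound up to 114 uM final; add DJC20/DJC23 substrate and hold 4 hr at room temperature; add NaOH, hold 30 min; read FRET signal (540/590 nm).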

Assay [8] is described as follows: Primary qHTS for inhibitors of La Crosse Virus (LACV) - induced cell death in SH-SY5Y cells (AID 1508616).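 Note: top concentration of the series differs between compounds; higher means more rescue of cells from virus-induced death.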 The procedure, abridged: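 SH-SY5Y, 6000 cells/well; cpd via pin tool in DMSO; LACV 0.01 MOI; 6 d 37C 5% CO2; ATPLite, 5 min RT; luminescence normalized to ±virus DMSO controls.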
Assay [9] has as its target Calcium and integrin-binding protein 1 (Homo sapiens) (UniProt Q99828). Description: Validation qHTS for Identification of Calcium Integrin Binding protein 1 (CIB1) Competitor (AID 1508618). The procedure, abridged: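 CIB1-GST (1 uM final) in 5 mM HEPES pH 7.4, 125 mM NaCl, 5 mM CaCl2, 0.01% Tween20 was preincubated 15 min at room temperature with compound (up to 114 uM), then FITC-alphaIIb peptide (100 nM) added for 15 min; fluorescence polarization read.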

The target is the same in assay [10]. The experiment in a line: Primary qHTS for Identification of Calcium Integrin Binding Protein 1 (CIB1) Competitor (AID 1508620). Note: top concentration of the series differs between compounds. The procedure, abridged: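 Fluorescence polarization competition: GST-tagged CIB1 (1 uM final) preincubated with compound 15 min at room temperature, then FITC-labelled alphaIIb peptide (100 nM final) added. After 15 min at room temperature, polarization read at Ex 480/Em 540.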

A short description of assay [11]: Validation qHTS assay for inhibitors of Activation Induced Cytidine Deaminase (AID): UDG Counterscreen signal (AID 1347427). The procedure, abridged:
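Fluorescence at 560 nm excitation, 665 nm emission reports UDG signal after 250 mM NaOH (2x) addition and 30 min. Enzymes (AID 1 uM, UDG 2 U/mL, at 4/3x) preincubated 10 min with compound, then 4 h with 4x 250 nM DJC20/DJC23 substrate at room temperature.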

The nature of assay [12]: Counterscreen qHTS for small molecule stabilizers of the endoplasmic reticulum resident proteome: GLuc-NoTag assay (AID 1508627).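 Note: SH-SY5Y cells given compound then 100 nM thapsigargin to empty ER calcium; series mostly up to about 76 µM.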 The procedure, abridged: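 Counterscreen line: SH-SY5Y-GLuc-NoTag. Seed, 5 h; compound, 19 h; thapsigargin 100 nM, 4 h; 37C/5% CO2. Readout: secreted GLuc luminescence, coelenterazine 0.07x final, no lysis.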

Sequence of Single-stranded DNA cytosine deaminase (Homo sapiens) (Q9GZX7 whole entry, looked up): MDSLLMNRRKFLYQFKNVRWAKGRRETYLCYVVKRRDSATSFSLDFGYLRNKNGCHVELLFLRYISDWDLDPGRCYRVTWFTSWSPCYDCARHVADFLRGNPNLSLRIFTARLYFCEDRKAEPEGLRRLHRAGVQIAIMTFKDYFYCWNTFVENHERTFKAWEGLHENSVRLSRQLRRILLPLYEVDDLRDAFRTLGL
Sequence of Calcium and integrin-binding protein 1 (Homo sapiens) (Q99828 whole entry, looked up): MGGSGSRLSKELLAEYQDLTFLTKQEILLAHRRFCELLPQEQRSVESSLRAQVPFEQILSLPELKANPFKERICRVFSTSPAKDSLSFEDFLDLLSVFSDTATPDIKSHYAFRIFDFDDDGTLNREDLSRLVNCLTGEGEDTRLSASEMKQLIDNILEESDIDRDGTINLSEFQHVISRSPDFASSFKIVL
Sequence of Protein phosphatase 1D (Homo sapiens) (O15297 whole entry, looked up): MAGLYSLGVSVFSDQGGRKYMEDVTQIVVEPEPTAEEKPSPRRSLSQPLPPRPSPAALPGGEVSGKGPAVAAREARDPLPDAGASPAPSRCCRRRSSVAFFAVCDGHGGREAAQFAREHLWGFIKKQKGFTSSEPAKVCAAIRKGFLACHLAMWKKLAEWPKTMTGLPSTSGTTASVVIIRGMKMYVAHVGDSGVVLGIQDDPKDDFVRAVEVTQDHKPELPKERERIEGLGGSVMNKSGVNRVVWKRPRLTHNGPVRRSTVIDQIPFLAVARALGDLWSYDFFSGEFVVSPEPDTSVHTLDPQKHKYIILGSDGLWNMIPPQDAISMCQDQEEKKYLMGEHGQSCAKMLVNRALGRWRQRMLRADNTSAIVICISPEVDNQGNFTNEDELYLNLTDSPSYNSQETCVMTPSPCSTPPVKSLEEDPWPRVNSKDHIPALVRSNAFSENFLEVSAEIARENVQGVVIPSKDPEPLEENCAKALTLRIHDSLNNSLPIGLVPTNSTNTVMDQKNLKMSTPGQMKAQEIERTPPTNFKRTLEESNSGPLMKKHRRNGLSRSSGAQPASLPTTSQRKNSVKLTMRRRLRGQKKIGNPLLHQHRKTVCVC

Consider `Cn1ccc2cc3c(cc21)CCN3C(=O)Nc1cccnc1`, for which the Potency entry in [1], in assay [2], in [4], in [5], in assay [7] and in [8] was “inactive” each time. The Potency entry in [9] and in assay [10] was “inactive” throughout. For the same compound, the outcome in assay [3] and in [6] was inactive.
On to `CCOC(=O)Nc1ccc(NCc2ccc(F)cc2)nc1N`, for which the Potency result in [1], in assay [2], in [4], in assay [5] and in assay [10] was “inactive” in each case. The result in [3] was inactive.
For `Cc1ccc(C(=O)Nc2ccc(S(=O)(=O)O)c3cc(S(=O)(=O)O)cc(S(=O)(=O)O)c23)cc1NC(=O)c1cccc(NC(=O)Nc2cccc(C(=O)Nc3cc(C(=O)Nc4ccc(S(=O)(=O)O)c5cc(S(=O)(=O)O)cc(S(=O)(=O)O)c45)ccc3C)c2)c1`, the Potency entry in assay [1], in [2], in [4], in [11], in assay [8] and in assay [10] was “inactive” in each case. For the same compound, the call in assay [3] was inactive. In addition, the Potency in assay [5] is 3.98 µM (active); in assay [7], 11.2 µM (active).
In the case of `CC(C(=O)O)c1cccc(C(=O)c2ccccc2)c1` (centres undefined), the Potency entry in [1], in [4], in [5], in assay [11], in assay [7] and in assay [8] was “inactive” throughout. The compound was classed as inactive in assay [3] and in [6].
Take `COc1cc2nc(N(C)CCCNC(=O)C3CCCO3)nc(N)c2cc1OC` (centres undefined): the Potency entry in [1], in assay [2], in assay [5], in assay [7], in assay [9] and in assay [10] was “inactive” in each case. Further, the result in assay [3] and in [6] was inactive.
As to `CCOC(=O)C(C)(C)Oc1ccc(Cl)cc1`, the Potency result in assay [1], in assay [4], in assay [5], in assay [7], in [9] and in assay [10] was “inactive” each time. For the same compound, the call in [3] and in assay [6] was inactive.
For `NC12CC3CC(CC(C3)C1)C2`, the Potency result in assay [1], in assay [4], in [5], in [11], in [7] and in assay [9] was “inactive” in each case. Further, the Potency result in assay [10] and in [12] was “inactive” throughout. The outcome in [3] and in assay [6] was inactive.
Consider `CN(C)CCOC(c1ccccc1)c1ccccc1`, for which the Potency result in [1], in [4], in [5], in [11], in assay [7] and in [9] was “inactive” in each case. The Potency result in [10] was “inactive”. For the same compound, the outcome in assay [3] and in [6] was inactive.
For the compound `Nc1nnc(-c2cccc(Cl)c2Cl)c(N)n1`, the Potency result in assay [1], in assay [4], in assay [5], in [8], in [9] and in assay [10] was “inactive” throughout. Moreover, the result in assay [3] and in [6] was inactive.
Take `Clc1ccc2c(c1)C(N1CCNCC1)=Nc1ccccc1O2`: the Potency entry in assay [1], in assay [5], in assay [11], in assay [7], in assay [9] and in [10] was “inactive” in each case. The Potency result in assay [12] was “inactive”. In addition, the result in assay [3] and in assay [6] was inactive.
Take `CCCNCC(O)COc1ccccc1C(=O)CCc1ccccc1` (centres undefined): the Potency result in assay [1], in assay [4], in [5], in assay [7], in [8] and in assay [9] was “inactive” in each case. Besides, the Potency result in [10] and in [12] was “inactive” in each case. In addition, the call in assay [3] and in [6] was inactive.
On to `Cc1cn([C@H]2C=C[C@@H](CO)O2)c(=O)[nH]c1=O`, for which the Potency entry in assay [1], in [5], in assay [11], in [7], in [8] and in assay [9] was “inactive” in each case. Further, the Potency entry in assay [10] is “inactive”. The outcome in assay [3] and in assay [6] was inactive.
